High-throughput results (PubChem)
Sampled rows, rich in hits. Any-hit rate of the full collection: about 18%.
TDP1 cell noCPT: qHTS for Inhibitors of human tyrosyl-DNA phosphodiesterase 1 (TDP1): qHTS in cells in absence of CPT | DT40 Tdp1-/- hTDP1 cells, no CPT, ATP luminescence, 48 h | 420,000 tested, 15% active | Potency, µM (top dose mostly 46.2 µM), for inactives: at the top dose activity change, negative = growth inhibition, usual class: inhibitors | AID 686978, 2013; further: potency means the concentration at half of the fitted maximal effect; on the % scale 0 is the no-effect control and ±100 the full control effect; nearly all actives have a fitted effect of over 55% in size
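Chicken DT40 Tdp1-/- cells stably complemented with human TDP1 were seeded at 400 cells/well with DMSO in place of 20 nM camptothecin. After compound pinning, cells grew at least 48 hr at 37 °C; viability read by CellTiter-Glo luminescence.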
IL-1B inflam inh: qHTS for Inhibitors of Inflammasome Signaling: IL-1-beta AlphaLISA Primary Screen; activity change, % at 57.5 µM; 360,000 tested, 4.7% active; THP-1 LPS/ATP IL-1B secretion, AlphaLISA, 16 h; active compounds read low; in the data active means activity change below about -50%; inconclusive means mostly about -30% to -49%; further: on the % scale 0 is the no-effect control and ±100 the full control effect
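THP-1 cells pretreated 1 hr with compounds (up to 57.5 uM final), then stimulated with LPS (250 ng/mL final) plus ATP (1.25 mM final); secreted IL-1B measured by AlphaLISA after 16 hr, decreased signal indicating inhibition.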
HepG2 tox: qHTS for Inhibitors of TGF-b: Cytotox Counterscreen | HepG2 CAGA-GFP viability, ATP luminescence, 18 h | Potency, µM (series often up to 46.1 µM), for inactives: top-dose activity change, negative = cytotoxicity, usual class: cytotoxic | 410,000 tested, 0.76% active | AID 588856, 2011; further: potency means the concentration at half of the fitted maximal effect
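HepG2 CAGA-GFP cells (1000/well, DMEM with 1% FBS) received compound, then TGF-beta at 500 pg/mL final, and were incubated 18 hours at 37 degrees C. Viability was read by CellTiter-Glo luminescence. Media-only wells were set as complete cell-killing and DMSO as no toxicity.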
TGFb SMAD3 inh: qHTS for Inhibitors of TGF-b. 410,000 tested, 1.2% active. HepG2 CAGA-GFP TGF-b/SMAD3 reporter, GFP fluorescence, 18 h; TGF-beta stimulated, 500 pg/mL final. Potency, µM (highest dose often 46.1 µM), for the others: top-dose activity, negative = inhibition, hits mostly inhibitors. AID 588855, 2011; further: potency means the concentration at half of the fitted maximal effect; on the % scale 0 is the no-effect control and ±100 the full control effect; nearly all actives have a fitted effect of over 65% in size
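Read-out: total well GFP (ex488/em500-530) summed from mean per-cell fluorescence. Cells: HEPG2 CAGA-GFP, 1% FBS DMEM, 18 h at 37 degrees C with 500 pg/mL final TGF-beta. Unstimulated wells served as the full-inhibition control; stimulated DMSO wells = 0%.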
TDP1 inh: qHTS Assay for Inhibitors of Tyrosyl-DNA Phosphodiesterase (TDP1). Tyrosyl-DNA phosphodiesterase 1 (Homo sapiens), Q9NUW8. recombinant TDP1, AlphaScreen DNA substrate cleavage. Potency, µM (series often up to 130 µM), for the others: top-dose activity change, negative = inhibition, actives largely listed as inhibitors. 350,000 tested, 0.28% active; further: potency means the concentration at half of the fitted maximal effect; on the % scale 0 is the no-effect control and ±100 the full control effect; nearly all actives have a fitted effect of over 40% in size
Target sequence (Q9NUW8 whole entry, looked up): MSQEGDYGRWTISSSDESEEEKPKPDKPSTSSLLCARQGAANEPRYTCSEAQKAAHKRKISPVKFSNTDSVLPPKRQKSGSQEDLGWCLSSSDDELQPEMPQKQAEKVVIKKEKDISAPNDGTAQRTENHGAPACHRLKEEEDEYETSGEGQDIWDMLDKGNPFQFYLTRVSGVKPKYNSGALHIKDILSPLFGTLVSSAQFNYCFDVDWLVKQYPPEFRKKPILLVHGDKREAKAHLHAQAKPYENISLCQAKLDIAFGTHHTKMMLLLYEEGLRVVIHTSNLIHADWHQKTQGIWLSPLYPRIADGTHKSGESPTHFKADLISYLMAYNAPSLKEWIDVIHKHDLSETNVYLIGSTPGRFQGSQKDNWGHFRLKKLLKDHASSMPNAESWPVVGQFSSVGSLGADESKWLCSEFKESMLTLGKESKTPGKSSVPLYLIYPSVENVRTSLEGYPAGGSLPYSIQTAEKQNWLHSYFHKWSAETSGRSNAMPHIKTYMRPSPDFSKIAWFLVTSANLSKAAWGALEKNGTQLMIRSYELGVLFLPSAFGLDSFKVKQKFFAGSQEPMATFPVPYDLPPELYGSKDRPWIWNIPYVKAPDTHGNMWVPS
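E. coli-derived human Tdp1, 1 nM final. Cpd preinc 15 min RT; substrate 15 nM final, 5 min RT; AS bead mix 10 ug/ml final, 10 min RT. Signal loss = tyrosine-FITC cleavage. No-enzyme wells = max signal.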
DT40 TDP1 CPT: qHTS for Inhibitors of human tyrosyl-DNA phosphodiesterase 1 (TDP1): qHTS in cells in presence of CPT | 420,000 tested, 12% active | Potency, µM (series often up to 46.2 µM), inactives show at the highest dose activity change, negative = growth inhibition, usual class: inhibitors | chicken DT40 Tdp1-/-;hTDP1 cells + 20 nM CPT, ATP luminescence, 48 h | AID 686979, 2013; further: potency means the concentration at half of the fitted maximal effect; on the % scale 0 is the no-effect control and ±100 the full control effect; nearly all actives have a fitted effect of over 55% in size
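Chicken DT40 Tdp1-/- cells stably complemented with human TDP1 were seeded at 400 cells/well in medium containing 20 nM camptothecin, exposed to pin-transferred compounds, and grown at 37 °C for at least 48 hr. Viability was read as ATP luminescence.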
Starred values were filed as active, the others as inactive; ? = inconclusive; · = not tested or not shown; [ ] = remark or other dose. Unless noted, the call rests on the fitted dose curve; in most records, active means well fitted curve in the direction sought with a large enough effect; inconclusive means small, poorly fitted or top-dose-only effect, or another doubt; inactive means no such curve, though single readings can be large; an effect the other way counts as inactive or inconclusive.

SMILES	TDP1 cell noCPT	IL-1B inflam inh	HepG2 tox	TGFb SMAD3 inh	TDP1 inh	DT40 TDP1 CPT
COCCNC(=O)CN(C(=O)c1ccc(N2CCCC2)nc1)c1ccc(Cl)cc1	-11%	23	-13%	-5%	6%	?
CCOc1ccc(S(=O)(=O)N(CC(=O)Nc2cccnc2)c2ccccc2)cc1	16µM*	·	-9%	0%	·	?
CN(C)c1ccc(N=Nc2ccc(C(=O)O)cc2)cc1	2%	31	-2%	5%	·	0%
Cc1ccc(SCC(=O)N(C)CC(=O)Nc2cccc(F)c2)c(C)c1	?	-53*	-4%	-4%	-4%	-22%
CC(=O)Nc1nc(-c2cccc3ccccc23)cs1	?	-10	-2%	6%	·	15µM*
CN(C)S(=O)(=O)c1ccc(C(=O)Nc2nc(-c3cc4ccccc4o3)cs2)cc1	2.9µM*	-1	-42%	?	3%	10µM*
COc1ccc(-c2nc(CSc3nncn4c3cc3occc34)c(C)o2)cc1	23µM*	·	0%	5%	3%	16µM*
COc1cc(-c2cc3nc(NCc4cccs4)ccn3n2)cc(OC)c1OC	10µM*	-7	-2%	33%	·	10µM*
CCN(CC)CCCNc1ccc(-c2nnc(-c3ccc(OCC(C)C)cc3)o2)cn1	2.9µM*	-51*	-16%	19%	·	2.9µM*
CCc1nc2cc(C(=O)N(C)CC3CCCN(C)C3)cc(NC(=O)c3ccccc3OC)c2n1C (configuration not stated)	-7%	·	·	·	·	-2%
CC(C)C(NS(=O)(=O)c1ccc2c(c1)Cc1cc(S(=O)(=O)NC(C(=O)O)C(C)C)ccc1-2)C(=O)O (configuration not stated)	0%	31	7%	14%	3%	6%
CCCCN1CC(c2nc3ccccc3n2CCCCOc2ccccc2C)CC1=O (configuration not stated)	5.8µM*	·	18µM*	?	3%	7.3µM*
CC(=O)Nc1cccc(C(=O)/C=C/c2ccc(/C=C/C(=O)c3cccc(NC(C)=O)c3)cc2)c1	·	·	·	·	3%	·
O=C(CCCOc1ccc(Cl)cc1Cl)N/N=C\C1CCCCC1	-8%	-51*	-10%	-22%	3%	-17%
O=C(CSc1ccc(Cl)cc1)Nc1ccc(NC(=O)c2ccco2)cc1	-10%	-11	-3%	6%	0%	-1%
CCOC(=O)c1cc(OC(=O)c2cc(OC)cc(OC)c2)n(-c2ccccc2)n1	·	·	6%	4%	2%	·
CCCNC(=O)C1CCC(Cn2c(=O)c3sccc3n(CC(=O)N3CCC(C)CC3)c2=O)CC1 (configuration not stated)	-22%	·	-1%	-2%	1%	-9%
COCc1cc(=O)[nH]c2cc(NC(=O)c3cccc(OC)c3)c(C)cc12	-8%	2	7%	0%	·	22%
C(=N\Nc1nccc(-c2cccnc2)n1)/c1ccccc1	?	-54*	-38%	?	-2%	0.033µM*
O=C(c1cc(-c2ccncc2)nc2ccccc12)N1CCOCC1	-19%	-2	-28%	0%	-2%	0%
CCc1nnc(NC(=O)CC(C)c2ccccc2)s1 (configuration not stated)	7%	14	-62%	5%	·	-5%
COc1ccc(/C=N/NC(=O)c2ccc(N(C)S(=O)(=O)c3ccccc3)cc2)c(OC)c1	?	12	-61%	0%	3%	-2%
